High-throughput results as filed in PubChem BioAssay.
D2 PAM-1 = potentiates the human D2 dopamine receptor allosterically | P14416 | DiscoveRx D2 beta-arrestin cells, luminescence, 90 min; 100% = 57 uM dopamine signal | potentiation, % (no concentration beside the values) | 0.23% of 360,000 active | AID 624464; in the data active means potentiation above about 50%; inconclusive means mostly about 30% to 49%
Target sequence (P14416 whole entry, looked up): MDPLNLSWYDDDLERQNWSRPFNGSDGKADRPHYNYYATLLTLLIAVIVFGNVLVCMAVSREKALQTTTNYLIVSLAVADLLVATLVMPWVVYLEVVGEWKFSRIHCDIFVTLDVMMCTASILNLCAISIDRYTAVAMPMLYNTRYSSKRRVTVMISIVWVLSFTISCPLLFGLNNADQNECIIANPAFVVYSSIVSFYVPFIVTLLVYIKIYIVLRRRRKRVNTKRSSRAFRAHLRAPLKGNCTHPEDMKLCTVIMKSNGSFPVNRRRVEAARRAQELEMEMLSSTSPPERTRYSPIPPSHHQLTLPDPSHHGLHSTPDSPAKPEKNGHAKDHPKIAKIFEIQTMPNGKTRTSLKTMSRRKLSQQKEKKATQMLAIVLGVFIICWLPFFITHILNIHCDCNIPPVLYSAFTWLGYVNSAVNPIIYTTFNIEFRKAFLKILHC
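PathHunter beta-arrestin assay in DiscoveRx D2 cells. Compounds were added with an EC20 of dopamine (50 nM final) for 90 min at 37 deg C. Luminescence was read 1 h after detection reagent, with 57 uM dopamine as the EC100 control.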
D2 ag-1 = D2 dopamine receptor (human) agonism; HEK293 T-REx D2 cells, calcium flux agonist mode; AID 485358; P14416; activation, % at 2 µM; 0.53% of 340,000 active;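 active means activation over 3 SD above normal in the single-dose calcium agonist read, cut at about 30% in these data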
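HEK293 Trex D2 cells, tetracycline-induced, o/n 30 C 5% CO2; no-wash Ca dye, RT 30–90 min; 10-cycle baseline, 23 nl cpd added, kinetic Ca read 180 s; agonist hits = positive Ca response.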
D2 PAM-2 = D2 dopamine receptor (human) potentiation; 0.34% of 340,000 active; AID 485347; potentiation, % at 10 µM; HEK293 T-REx D2, calcium flux, EC20 dopamine potentiation;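 active means potentiation over 3 SD above the plate norm, cut at about 30% in these data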
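Tetracycline-induced HEK293 T-REx cells force-coupled to calcium signalling expressed D2; compounds were pin-added after a 10 s baseline, read kinetically 180 s, then an EC20 dopamine challenge followed with a further 180 s calcium read.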
D2 antag = antagonizes the human D2 dopamine receptor. HEK293 TREx D2 cells, calcium flux, dopamine EC80. inhibition, % at 10 µM. 2% of 340,000 active. AID 485344; in the data active means inhibition above about 30%; inactive means below that, where a call was filed
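Overnight-induced (tetracycline, 30 C) HEK293 T-REx cells carrying force-coupled D2 receive a no-wash calcium dye, then compound, then EC80 dopamine at 180 s; signals are read kinetically throughout.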
D2 ag-2 = agonists of human D2 dopamine receptor (beta-arrestin); P14416; DiscoveRx PathHunter D2 beta-arrestin, luminescence, 90 min; 100% = 57 uM dopamine signal; activation, % (no concentration beside the values); 0.084% of 360,000 active; in the data active means activation above about 40%; inconclusive means between about 15% and that limit
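DiscoveRx PathHunter D2 beta-arrestin cells (2,100/well) attached overnight, then compound-stimulated 90 min at 37 C in HBSS/10 mM HEPES/0.1% Tween-20 buffer; beta-galactosidase complementation read by luminescence after 1 h at ambient temperature. Dopamine 57 uM final (EC100) as control.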
Hits are given with their value; - = inactive; ? = inconclusive; . = not tested or not shown. In the library only some 2.4% were active in any assay of this set; here they are far more common.

SMILES	D2 PAM-1	D2 ag-1	D2 PAM-2	D2 antag	D2 ag-2
COc1ccc(Cl)c2c1[nH]c1nc(SCc3ccccn3)nnc12	-	-	-	43	-
COc1ccc(SC[C@H](Cc2ccccc2)N2CC[C@@H](O)CCC2=O)cc1	-	-	-	-	-
COc1ccc(Cc2nnc(NC(=O)c3c(-c4ccccc4)noc3C)s2)cc1	-	-	34	-	-
COc1cccc(C(=O)NCC(=O)N/N=C/c2cccc(OC(=O)c3ccc([N+](=O)[O-])cc3)c2)c1	-	.	.	.	-
CCOC(=O)N1CCc2c(sc3c2c(=O)n(-c2ccc(F)cc2)c(=O)n3CC(=O)c2ccccc2)C1	.	-	-	.	.
Cc1nc(C(=O)NCC(=O)c2ccccc2)c(C(F)(F)F)o1	-	-	-	32	-
CC(Oc1ccccc1F)C(=O)N1CCC(c2nc3ccccc3o2)CC1 (stereo unspecified)	.	-	-	.	.
Cc1noc(C(=O)Nc2ccc3c(c2)OCO3)c1Cl	-	-	-	54	-
CCOC(=O)/C(=C/C=C1\Sc2cc(OCC)c(OCC)cc2N1CC)C(C)=O	-	88.1	-	72.2	-
COc1ccc(C(=O)c2ccc(OC)c3cccc(O)c23)cc1OC	73.1	-	-	-	-
C=CCN(CC=C)CCOc1cccc2ccccc12	-	35	-	-	-
Cc1cc(OCC(=O)N2CCC(c3nc4ccccc4s3)CC2)ccc1Cl	.	-	-	.	.
Nc1ccc(/C=C/C(=O)c2cccs2)cc1	-	-	-	60	-
Cn1c(CCCOc2ccc(Cl)cc2Cl)nnc1SCC(=O)Nc1nccs1	-	-	-	32	-
COc1ccc(N(C(=O)CNC(=O)c2ccco2)C(C(=O)NC2CCCCC2)c2cccnc2)cc1 (stereo unspecified)	-	-	-	38	-
O=C(COC(=O)c1ccc(F)c(S(=O)(=O)N2CCOCC2)c1)c1ccc(Br)cc1	-	-	38	36	-
CC1(c2ccc3noc(-c4ccccc4)c3c2)OCCO1	58	-	-	-	-
COc1ccc(-c2cc(C#N)nc(N3CCN(C)CC3)n2)cc1	-	-	-	55	-
CCN(CC)S(=O)(=O)c1cc(C(=O)OCC(=O)NC2CCCc3ccccc32)ccc1C (stereo unspecified)	-	-	-	37	-
CCOC(=O)c1ccc(NC(=O)C2Cc3ccccc3C(=O)O2)cc1 (stereo unspecified)	.	-	-	.	.
N#Cc1c(C(F)(F)F)cc(-c2cccs2)nc1SCC(=O)Nc1cccc(C(F)(F)F)c1	.	-	-	.	.
Cc1ccc(/C=N/NC(=O)c2nn(C)cc2Cl)cc1	-	-	-	-	-
CCN(CC)S(=O)(=O)c1ccc2c(c1)nc(SCC(=O)NC1CC1)n2-c1ccccc1OC	-	-	.	50.5	-
COc1ccc(NC(=O)CSc2nnc(C3CC3)n2C)cc1	-	-	-	-	-
CC[C@@]1(C(=O)OC)N[C@H](CN(C)C(=O)c2ccc(C(C)(C)C)cc2)[C@@H]2C(=O)N(Cc3ccccc3)C(=O)[C@@H]21	-	.	.	.	-
SMILES	D2 PAM-1	D2 ag-1	D2 PAM-2	D2 antag	D2 ag-2
Cc1ccc(CSc2nc3ccc(NC(=O)CC(C)C)cc3s2)cc1	.	.	-	.	.
Cc1ccccc1CNC(=O)CCC(=O)N1CC2CCCN2c2ccccc21 (stereo unspecified)	.	-	-	.	.
CCOC(=O)C(C)n1cnc2c(nnn2-c2ccccc2)c1=O (stereo unspecified)	-	-	-	-	-
Cc1oc(-c2ccccc2F)nc1CS(=O)(=O)CC(=O)NCCCN1CCN(C)CC1	-	-	-	-	-
COc1ccc(-c2cn3nc(N4CCCC(C(=O)NCc5ccccc5C)C4)sc3n2)cc1 (stereo unspecified)	.	-	-	.	.
CC1CCCN(CCCOc2ccc(Br)cc2Cl)C1 (stereo unspecified)	-	-	-	36	-
COc1ccc(-n2ccnc(NCc3ccc(Cl)cc3)c2=O)cc1	.	-	-	.	.
CN(C)C(CNC(=O)c1cccc(C(F)(F)F)c1)c1ccco1 (stereo unspecified)	-	-	-	31	-
OC(COc1ccc(F)cc1Cl)CN1CCC(Cc2ccccc2)CC1 (stereo unspecified)	-	-	-	-	-
CCN1CCN(c2nc(Nc3cccc(C)c3)nc(N)c2[N+](=O)[O-])CC1	-	-	-	85	-
COc1ccc(NC(=O)C2(C)CCN2Cc2ccc(OC)c3ccccc23)cc1OC (stereo unspecified)	-	.	.	.	-
CC(C)C1Oc2ccccc2N(CC(=O)N2CCOCC2)C1=O (stereo unspecified)	-	-	-	38	-
Cc1nc2ccccc2c2oc(C(=O)NCCCN3CC(C)CC(C)C3)cc12 (stereo unspecified)	-	-	-	-	-
COc1ccc2nc(Nc3sc4c(c3C(N)=O)CCCC4)sc2c1	55	-	-	-	?
CCOC(=O)CSc1nnc(Cc2ccccc2)n1-c1cccc(Cl)c1	-	-	32	-	-
Cc1cccc(-c2nc(SCC(=O)N(C)c3ccccc3)c3c(=O)n(C)c(=O)n(C)c3n2)c1	.	-	-	.	.
Cc1csc2nc(CSc3nc4ccccc4o3)c(Br)n12	-	-	36	-	-
COc1cccc(C(=O)N2CCN(CCCc3ccccc3)CC2)c1OC	-	-	-	-	-
COc1ccc(CNC(=O)Cc2c(C)c3cc4c(C)coc4cc3oc2=O)cc1	.	.	-	.	.
COc1ccc(COCC(O)CN2CCc3ccccc3C2)cc1OC (stereo unspecified)	-	.	.	.	-
COC(=O)c1ccccc1S(=O)(=O)N1CCC(NC(=O)c2ccccc2)CC1	-	-	-	-	-
O=C(c1ccco1)N1CCN(Cc2ccc(F)cc2)CC1	?	81	-	58	44
CCN(CC)CCNC(=O)c1cc2cc(Br)ccc2s1	-	-	-	50.3	-
Cc1ccc(S(=O)(=O)c2cn(Cc3ccccc3)c3cc(N4CCOCC4)c(F)cc3c2=O)cc1	.	-	-	.	.
COc1cc2c(cc1OC)C(COc1cccc(C(F)(F)F)c1)N(C(=O)c1ccc(S(=O)(=O)N3CCCC3)cc1)CC2 (stereo unspecified)	.	.	-	.	.
COc1ccc(OC)c(S(=O)(=O)N2c3ccccc3CC2C)c1 (stereo unspecified)	-	-	-	33	-
CC(C)(C)c1nn(-c2ccccc2)c2nc(Cl)c(C=O)cc12	-	-	-	32.1	-
CC1CCN(Cc2c(O)ccc3c(=O)c(Oc4ccccc4Cl)c(C(F)(F)F)oc23)CC1	.	-	-	.	.
COc1cc(NC(=O)COC(=O)CCc2cc(OC)c(OC)c(OC)c2)cc(OC)c1	-	-	-	-	-
CCOc1ccc(NC(=O)CSc2nnc(C3CC3)n2C)cc1S(=O)(=O)N1CCCCC1	-	-	-	43.8	-
